In the library only some 12% were active in any assay of this set; here they are far more common.
BAZ2B block: qHTS Assay for Inhibitors of BAZ2B | Bromodomain adjacent to zinc finger domain protein 2B (Homo sapiens), Q9UIF8 | AlphaScreen BAZ2B-H3K14Ac peptide displacement | Potency, µM (series often up to 114 µM), inactives show top-dose activity change, negative = inhibition, most hits filed as inhibitors | 360,000 tested, 4.4% active; further: potency means the concentration at half of the fitted maximal effect; on the % scale 0 is the no-effect control and ±100 the full control effect; nearly all actives have a fitted effect of over 60% in size
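AlphaScreen luminescence quantifies BAZ2B engagement of H3K14Ac peptide; the protein and biotinylated peptide are both at 50 nM final, buffer PBS pH 7.4 with 0.01% Tween-20, all steps at room temperature.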
HP1b binding inh: HTS for Inhibitors of HP1-beta Chromodomain Interactions with Methylated Histone Tails | AlphaScreen HP1-beta / biotin-H3K9me3 peptide binding | Chromobox protein homolog 1 (Homo sapiens), P83916 | Potency, µM (doses to about 114 µM), for the others: at the highest dose activity change, negative = inhibition, usual class: inhibitors | 390,000 tested, 0.56% active; further: potency means the concentration at half of the fitted maximal effect; nearly all actives have a fitted effect of over 70% in size
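AlphaScreen: HP1-beta (50 nM) preformed 30 min with biotin-H3(1-18)K9me3 peptide (50 nM) in PBS pH 7.4, 0.01% Tween-20. Compound added for 30 min at RT, then streptavidin donor/nickel chelate acceptor beads (10 ug/mL) for 30 min.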
JMJD2A Tudor: qHTS Assay for Inhibitors of JMJD2A-Tudor Domain; Lysine-specific demethylase 4A (Homo sapiens), O75164; AlphaScreen JMJD2A-Tudor / H3K4me3 peptide binding; Potency, µM (series often up to 114 µM), inactives show at the top dose activity change, negative = inhibition, most hits filed as inhibitors; 390,000 tested, 4.4% active; AID 504339, 2011; further: potency means the concentration at half of the fitted maximal effect; on the % scale 0 is the no-effect control and ±100 the full control effect; nearly all actives have a fitted effect of over 50% in size
PI5P4Ka inh: qHTS for Inhibitors of phosphatidylinositol 5-phosphate 4-kinase (PI5P4K); Phosphatidylinositol 5-phosphate 4-kinase type-2 alpha (Homo sapiens), P48426; PI5P4Kalpha enzyme, ADP-Glo luminescence, 60 min; hits give low values; max response, %; 330,000 tested, 1.2% active; AID 652105, 2013; active means max response of -50% or lower; inconclusive means between -30% and -50%; inactive means -30% or higher; further: value at the top dose of about 77 µM; on the % scale 0 is the no-effect control and ±100 the full control effect
Target sequence (P48426 whole entry, looked up): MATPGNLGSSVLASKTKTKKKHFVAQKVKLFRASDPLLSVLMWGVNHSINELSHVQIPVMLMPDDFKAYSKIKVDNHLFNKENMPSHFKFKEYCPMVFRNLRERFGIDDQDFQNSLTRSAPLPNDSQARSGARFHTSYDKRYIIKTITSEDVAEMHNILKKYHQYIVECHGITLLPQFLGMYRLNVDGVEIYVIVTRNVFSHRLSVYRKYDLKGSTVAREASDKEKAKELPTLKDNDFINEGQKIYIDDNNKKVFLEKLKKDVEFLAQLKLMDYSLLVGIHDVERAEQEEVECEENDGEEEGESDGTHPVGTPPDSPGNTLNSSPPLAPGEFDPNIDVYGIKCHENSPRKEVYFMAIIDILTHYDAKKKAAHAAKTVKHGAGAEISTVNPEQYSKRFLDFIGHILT
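ADP-Glo luminescence end-point read after a 60 min room-temperature kinase reaction of PI5P4Kalpha plus substrate, initiated with ATP at 5 microM final. Buffer: 0.038 M HEPES pH 7.4, EGTA, 0.1% CHAPS, 5% DMSO.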
G9a inh: qHTS Assay for Inhibitors of Histone Lysine Methyltransferase G9a | G9a H3K9 monomethylation, AlphaScreen, 2 h | AID 504332, 2011 | Histone-lysine N-methyltransferase EHMT2 (Homo sapiens), Q96KQ7 | Potency, µM (titrated, usually from 102 µM), without a hit: at the top dose activity, negative = inhibition, hits mostly inhibitors | 350,000 tested, 8.8% active; further: potency means the concentration at half of the fitted maximal effect; on the % scale 0 is the no-effect control and ±100 the full control effect; nearly all actives have a fitted effect of over 75% in size
Target sequence (Q96KQ7 913-1193 limits assumed): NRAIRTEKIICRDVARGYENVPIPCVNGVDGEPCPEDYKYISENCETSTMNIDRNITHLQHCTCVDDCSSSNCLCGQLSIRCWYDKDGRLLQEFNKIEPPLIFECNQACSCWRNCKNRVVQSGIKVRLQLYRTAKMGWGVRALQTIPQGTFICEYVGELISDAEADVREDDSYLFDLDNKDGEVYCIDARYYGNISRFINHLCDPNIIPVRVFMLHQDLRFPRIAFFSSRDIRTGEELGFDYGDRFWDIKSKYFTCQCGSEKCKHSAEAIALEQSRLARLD
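G9a (20 nM) preincubated 15 min RT with compounds, then 500 nM biotinylated H3K9 peptide and 20 uM SAM added; 2 h RT reaction. Monomethyl-H3K9 product detected by AlphaScreen with anti-H3K9me1 antibody, streptavidin donor and anti-rabbit IgG acceptor beads.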
PLK1 PBD inh: qHTS for Inhibitors of PLK1-PDB (polo-like kinase 1 - polo-box domain): Primary Screen. Serine/threonine-protein kinase PLK1 (Homo sapiens), P53350. Plk1 PBD binding of FITC phosphopeptide, fluorescence polarization. Potency, µM, inactives show max response, negative = inhibition, actives largely listed as inhibitors. 360,000 tested, 2.8% active. AID 720504, 2013; further: potency means the concentration at half of the fitted maximal effect; series mostly up to about 57 µM; on the % scale 0 is the no-effect control and ±100 the full control effect; nearly all actives have a fitted effect of over 65% in size
Starred values were filed as active, the others as inactive; ? = inconclusive; . = not tested or not shown; [ ] = dose if it differs, or a comment. Unless noted, the call rests on the fitted dose curve; in most records, active means well fitted curve in the direction sought with a large enough effect; inconclusive means small, poorly fitted or top-dose-only effect, or another doubt; inactive means no such curve, though single readings can be large; an effect the other way counts as inactive or inconclusive.

SMILES | BAZ2B block | HP1b binding inh | JMJD2A Tudor | PI5P4Ka inh | G9a inh | PLK1 PBD inh
COc1ccc(-c2cc(C(F)(F)F)n3nc(C(=O)Nc4cc(C(F)(F)F)ccc4Cl)cc3n2)cc1OC | 0.0% | 59.7% | -5.6% | . | 35.5%[59 µM] | .
CCC(=O)N1CCc2cc(Br)cc(S(=O)(=O)N3CCCC(C(=O)NCc4cccc(OC)c4)C3)c21 (stereo not drawn) | 2.4% | 29.4% | -22.9% | . | -5.6%[59 µM] | .
CCOC(=O)c1c(C)n(-c2ccc(OC)cc2)c2ccc(O)c(CN(C)C)c12 | -29.0% | 10.5% | -19.1%[11.4 µM] | 1.2 | ? | 29.9µM*
CC(=O)c1ccc(N2CCN(C(=S)NCc3ccco3)CC2)cc1 | -30.1% | 3.4% | -4.5% | -0.1 | 56.2µM* | -6.9%
CCN(c1ccccc1)S(=O)(=O)c1ccc(Cl)c(NC(=O)CN2CCCCCC2)c1 | 50.1µM* | 22.4µM* | 0.708µM* | -6.6 | -108.8%[59 µM] | -13.8%
CSCCC(NC(=O)c1ccccc1Cl)C(=O)NC1CCN(Cc2ccccc2)CC1 (stereo not drawn) | -38.4% | 0.4% | -16.2% | 4.0 | 1.58µM* | -7.9%
CCC(=O)Nc1ccc(NC(=O)c2ccc3c(c2)OCO3)cc1 | 0.7% | 19.4% | -3.3% | -6.4 | ? | -9.5%
CCOC(=O)c1c(C)[nH]c(C)c1S(=O)(=O)NCC(=O)NCc1cccc(Br)c1 | -18.9% | 14.4% | -17.9% | . | -0.9%[59 µM] | .
CC1(c2nc3ccccc3[nH]2)CCCC2=Nc3ccccc3CN21 (stereo not drawn) | . | . | . | -2.1 | . | -13.1%
O=C(NCCCc1nc2ccccc2n1CCOc1ccccc1)C1CCCCC1 | . | 27.9%[57 µM] | -16.2%[57.1 µM] | . | . | .
COCCn1c(N)c(C(=S)NC(=O)c2cccs2)c(=O)[nH]c1=O | -13.6% | -6.9% | -19.2% | -82.0* | ? | 23.8µM*
CC1CCC/C(=C\Nc2ccc(O)cc2)C1=O (stereo not drawn) | . | 6.3% | 79.4µM* | -12.4 | ? | -5.3%
COc1cc(O)c(C(CCN2CCOCC2)c2ccc3c(c2)OCO3)c(OC)c1 (stereo not drawn) | -24.9% | -17.1% | ? | 4.0 | 18.3%[12.7 µM] | -3.7%
CN(C(=O)c1ccc(NC(=O)Cc2ccc(NC(=O)C3CCCN(C(=O)C4CCC4)C3)cc2)cc1)C1CCCC1 (stereo not drawn) | . | 38.7% | -6.8% | -2.5 | . | -1.7%
CCn1cc(C(=O)O)c(=O)c2cc(F)c(N3CCN(C(=O)Nc4ccccc4)CC3)cc21 | -6.7% | 16.1% | 22.4µM* | . | 39.8µM* | -7.0%
N#Cc1ccc(S(=O)(=O)N2CCC(Oc3cccc(C(F)(F)F)c3)CC2)cc1 | -7.7% | 34.8% | -4.4% | . | 24.3%[59 µM] | .
N#Cc1nc(Nc2cc(F)cc(F)c2)nc(Nc2cc(F)cc(F)c2)n1 | . | . | -17.8% | . | . | .
CCc1ccccc1NC(=O)c1c(NC(=O)c2ccccc2)sc2c1CCCC2 | 16.1% | 41.5% | 5.6% | . | 29.4%[59 µM] | .
COc1ccc(C(=O)NCCC(=O)N2CCC3(CC2)NCCc2[nH]cnc23)cc1 | -19.9% | 18.6% | ? | -6.9 | 27.1% | 26.7µM*
CCCC(CCC)C(=O)Nc1cccc(-c2nc3cccnc3s2)c1C | ? | -21.8% | ? | . | ? | .
Cc1ccc(C(OCC(O)CN2CCCCC2CO)c2ccccc2)cc1 (stereo not drawn) | 50.1µM* | 22.4% | 44.7µM* | -5.3 | 7.6%[12.7 µM] | 0.2%
CC(C)C(NC(=O)CCNC(=O)c1ccc(C(C)(C)C)cc1)c1nc2ccccc2[nH]1 (stereo not drawn) | 11.3% | 30.2% | -0.7% | 1.0 | 9.5%[12.7 µM] | 4.0%
O=C1C=CC(=O)N1c1ccccc1N1C(=O)C=CC1=O | . | 2.82µM* | 2.82µM* | -88.9* | . | 1.5µM*
CCOP(=O)(OCC)C(Nc1cccc(C(F)(F)F)c1)c1ccc(F)cc1 (stereo not drawn) | 9.6% | 47.4% | -10.4% | 12.0 | 14.6%[59 µM] | 2.5%
COc1cccc(C2C(C(=O)/C=C/c3ccco3)=C(O)C(=O)N2CCN2CCOCC2)c1 (stereo not drawn) | . | 28.5% | -30.8% | -4.5 | 50.1µM* | -5.8%
SMILES | BAZ2B block | HP1b binding inh | JMJD2A Tudor | PI5P4Ka inh | G9a inh | PLK1 PBD inh
Cc1coc2c(C)c3oc(=O)c(CCC(=O)NCCC(=O)O)c(C)c3cc12 | 50.1µM* | 4.7% | ? | -1.2 | 4.7% | -11.1%
Cc1cccc(N2CCN(C(=O)C3CCN(C(=O)c4cc5sccc5n4C)CC3)CC2)c1C | 22.4µM* | -21.0% | ? | . | ? | .
CC(NC(=O)c1ccc(S(=O)(=O)C(F)F)cc1)c1ccccc1 (stereo not drawn) | -7.9% | -7.2% | ? | -12.3 | 16.7% | 23.8µM*
CS(=O)(=O)c1ccc(C(=O)OC2CCOC2=O)cc1[N+](=O)[O-] (stereo not drawn) | -23.1% | 6.0% | -27.3% | 3.0 | 50.1µM* | -26.3%
COCCN(Cc1ccco1)C(=O)c1cc2c(Cl)nc3ccc(C)cc3c2s1 | -1.7% | 37.2% | -11.6% | . | -7.2%[59 µM] | .
O=c1[nH]c(CSc2nc3ccccc3s2)nc2cc(Cl)ccc12 | -15.7% | . | . | . | 28.2µM* | .
Cc1ccc(CN(C)C2CCN(C)CC2)cc1 | -5.5% | 1.4% | ? | -1.9 | . | 23.8µM*
Cc1cn(C)c(CC(=O)N2CCN(c3cccc(C(F)(F)F)c3)CC2)c1C(=O)O | -2.1% | 17.8% | -18.0% | . | -24.4%[59 µM] | .
COc1ccc(-c2ccc(-c3noc(-c4ccco4)n3)c(OC)n2)cc1 | 4.3% | 39.3% | 3.2% | . | -0.3%[59 µM] | 5.9%
CCOc1cccc2sc(N(CCN(C)C)C(=O)/C=C/c3cccs3)nc12 | ? | -10.1% | 44.7µM* | 4.6 | -15.3% | -4.7%
COc1ccc(-n2c(CNC(=O)COc3ccc(Cl)cc3)n[nH]c2=S)cc1 | -6.4% | -5.9% | 12.6µM* | 5.7 | 2.51µM* | -23.7%
NC1=NC(=O)/C(=C\c2ccc(O)c([N+](=O)[O-])c2)S1 | -30.7% | -14.5% | -15.5% | -79.1* | ? | -5.3%
O=C(CSc1nc2c(cnn2-c2ccc(F)cc2)c(=O)[nH]1)N1N=C(c2cccs2)CC1c1ccc(F)cc1 (stereo not drawn) | 1.26µM* | . | . | . | 31.6µM* | .
[O-]/C(=C(\C(=S)NCc1ccccc1)[n+]1ccccc1)c1ccc(Cl)cc1 | -36.4% | ? | ? | -23.9 | 22.4µM* | ?
COc1ccc(S(=O)(=O)N2CCC(C(=O)N[C@@H](C)C(=O)NC3CCCC3)CC2)cc1 | 3.2% | 2.8% | 22.4µM* | -22.1 | . | 18.9µM*
CCCCSc1ncc(C(=O)OCC)c(N)n1 | 12.5% | ? | ? | -18.3 | 13.8%[59 µM] | 9.47µM*

Screens deposited in PubChem by National Center for Advancing Translational Sciences (NCATS).
